A selection: hits, their analogues and other compounds. The true share with any hit is near 3.4%.
MITF primary = blocks human microphthalmia-associated transcription factor; AlphaScreen MITF homodimerization, bead proximity signal; inhibition, % at 2.6 µM; hit rate 0.91% among 650,000; in the data active means inhibition above about 50%;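 further: 0% = vehicle wells with protein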
Target sequence (O75030 whole entry, looked up): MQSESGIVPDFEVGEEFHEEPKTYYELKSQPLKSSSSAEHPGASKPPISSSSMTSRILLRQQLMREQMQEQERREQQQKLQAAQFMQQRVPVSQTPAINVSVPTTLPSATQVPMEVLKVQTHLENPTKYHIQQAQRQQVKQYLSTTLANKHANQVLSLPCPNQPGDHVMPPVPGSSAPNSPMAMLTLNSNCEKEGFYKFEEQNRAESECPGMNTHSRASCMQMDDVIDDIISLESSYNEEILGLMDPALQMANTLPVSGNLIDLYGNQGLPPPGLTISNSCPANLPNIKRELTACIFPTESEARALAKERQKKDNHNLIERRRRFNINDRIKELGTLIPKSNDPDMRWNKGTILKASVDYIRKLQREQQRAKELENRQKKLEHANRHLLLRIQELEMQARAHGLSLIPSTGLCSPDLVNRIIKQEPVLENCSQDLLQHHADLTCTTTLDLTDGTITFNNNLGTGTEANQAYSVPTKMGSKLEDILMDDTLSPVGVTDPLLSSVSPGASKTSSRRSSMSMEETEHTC
GPR151 activ = activators of human GPR151; hit rate 1% among 650,000; AID 1508602; activation, % at 11.2 µM; PathHunter beta-arrestin GPR151 cells, luminescence; in the data active means activation above about 4.9%;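 further: 0% = median of compound wells and 100% = cells with positive control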
TEAD-YAP block = TEAD-YAP interaction inhibition; HEK-TIYL cells, TEAD-Gal4/YAP UAS-luciferase luminescence; inhibition, % at 9.12 µM; hit rate 1.4% among 640,000; in the data active means inhibition above about 32%;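 further: 0% = median of test compound wells and 100% = reference inhibitor wells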
FBW7 act = human FBW7 E3 ligase activation, primary screen; Q969H0; AlphaScreen FBW7–phospho-cyclin E peptide binding, activator screen; normalized activity (activation), % at 26.1 µM; hit rate 0.13% among 650,000; AID 1259310; in the data active means normalized activity above about 1.9%;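 further: purified mutant Fbw7 with reduced substrate affinity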
* marks the source's active call; other numbers are inactive results; i = inactive; ! = not active in a repeat.

SMILES	MITF primary	GPR151 activ	TEAD-YAP block	FBW7 act
CCOC(=O)c1nnn(-c2nonc2N)c1CN(Cc1ccccc1)C(C)C	2	1	44*	0
Cc1ccc(C2=NC(C)(C)N=C2SCC(=O)Nc2ccc3c(c2)OCCO3)cc1	-10	0	15	3.7*
COc1ccc(OC)c(CN2CCN(c3ccccn3)CC2)c1	47	-1	-5	0
CNC(=O)C(C)Oc1cccc(Cl)c1 (centres undefined)	-3	0	6	0
COc1ccc(-c2coc3cc(O)ccc3c2=O)cc1	25	-3	53*!	0
CCOC(=O)c1cc(NC(=O)Cn2c(C)c(C=O)c3ccccc32)ccc1Cl	-3	0	15	0
Cc1c(Cl)cccc1NC(=O)c1cc(S(=O)(=O)NCc2ccco2)ccc1F	15	-7	3	2.0*
COc1cc(C)c2c(c1)oc(=O)c1ccccc12	22	3	-6	2.2*
CC(C)(C)OC(=O)N1CCC(Nc2ccnc(Cl)n2)CC1	5	1	35*	0
CCOc1ccc2nc(NC(=O)C(C)(C)CC)sc2c1	-8	0	41*	0
NC1=NC(=O)/C(=C\c2ccc(-c3cccc(Cl)c3)o2)S1	15	1	-4	0
CC(C)n1c(Nc2ncccn2)nc2c(NCc3nc4ccccc4[nH]3)ncnc21	18	-1	11	0
Clc1cnc2nc(-c3cccnc3)[nH]c2c1	9	-1	-50	0
N#C/C(=C\c1ccc(-c2ccc(Br)cc2)o1)C(=O)N1CCOCC1	3	2	-25	0
CCOC(=O)C1=C(N)n2c(s/c(=C\c3ccc(OC)c(OC)c3)c2=O)=C(C#N)C1c1ccc(OC)c(OC)c1 (centres undefined)	9	-2	59*	1
O=C(c1ccccc1F)N1CCN(Cc2ccccc2Cl)CC1	48	-1	-9	0
CCCNC(CC(=O)Nc1ccc(OC)cc1)C(=O)O (centres undefined)	-4	1	-2	0
CN=c1scc(-c2cccc(Br)c2)n1/N=C/c1ccncc1	25	2	-62	0
COc1ccc(N2CCN(C3CCCN(Cc4ccncc4)C3)CC2)cc1 (centres undefined)	0	0	0	0
CC1(C)O[C@]2(CCC3C4CC[C@H]5CCCC[C@]5(C)C4CC[C@@]32C)CN1C(=O)CSC1=NCCN1 (some centres undefined)	2	2	33*	0
CCn1cnc2sc(C(=O)Nc3ccc(I)cc3C)c(C)c2c1=O	-3	-2	5	0
COc1cc(/C=C(\C#N)C(=O)Nc2ccc(F)cc2)cc([N+](=O)[O-])c1O	-5	-1	37*	0
CCN(CC)C(=S)SCc1cn2ccccc2n1	0	-1	2	0
Cc1cc2c(cc1C)C(c1cccc([N+](=O)[O-])c1)CC(=O)N2 (centres undefined)	-5	0	18	0
O=C(O)c1ccc(N2N=C(c3ccccc3)/C(=C\c3cccc([N+](=O)[O-])c3O)C2=O)cc1	8	-2	-13	0
SMILES	MITF primary	GPR151 activ	TEAD-YAP block	FBW7 act
CC1=CC(C)(C)N=C(Nc2nc(C)c3cc(C)cc(C)c3n2)N1	-8	0	59*	0
OC(CNCC1CCCCC1)COc1ccccc1 (centres undefined)	-5	0	-5	0
c1ccc(N2CCN(Cc3ccccn3)CC2)cc1	30	1	-2	0
Nc1ccc2nc(-c3ccccc3)sc2c1	10	-8	85*	2.7*
COc1cc(-c2cn[nH]c2)cc2c(=O)[nH]c([C@H](N)Cc3cccc(F)c3)nc12	-2	-1	72*	0
C[C@@H]1CN(Cc2ccco2)[C@H](C)CN1CC(=O)Nc1nncs1	1	0	5	0
c1ccc(Nc2nc(Nc3cccnc3)nc3c2ncn3-c2ccccc2)cc1	15	-2	34*	0
Cc1nn(C)c(C)c1-c1nc(Nc2ccc(Oc3ccccc3)cc2)c2ncn(Cc3ccc(C(F)(F)F)cc3)c2n1	-5	1	-11	0
OCc1cccc(-c2cnn3c(NCc4ccccn4)ccnc23)c1	23	0	77*	-1
c1cncc(CCNc2ccc3ncc(-c4cc5ccccc5s4)n3n2)c1	14	0	73*	0
CCCCNC(=O)c1nn(C)c2c1COc1ccccc1-2	-3	2	-38	0
O=C(NCc1ccc(C(=O)NCCc2ccccn2)cc1)Nc1ccc(-c2cn[nH]c2)cc1	26	1	3	1.9*
Nc1ccc(-c2nc3ccccc3s2)c(Cl)c1	-2	0	-1	0
c1ccc(-n2cnc3c(NC4CC4)nc(Nc4nccc5ccccc45)nc32)cc1	9	-2	43*	0
O=C(NCC1CCCO1)c1cc2nc(-c3cccs3)cc(C(F)(F)F)n2n1 (centres undefined)	15	1	-4	0
Cc1ccc(C(NC(=O)C(C)C)c2ccc3cccnc3c2O)cc1 (centres undefined)	21	0	86*	-1
Nc1nc(Nc2ccc(C(F)(F)F)cc2)nc2c1ncn2-c1ccsc1	-11	0	3	0
O=C(COc1cccc2ccccc12)Nc1ccc(S(=O)(=O)Nc2nccs2)cc1	-8	1	-4	0
Cc1c(CCNS(=O)(=O)c2ccc(F)cc2)sc2nc(-c3ccc(F)cc3)nn12	6	2	37*	1
Cc1ccc(/C=N/NC(=O)c2ccc3c(c2)OCO3)c(O)c1	7	1	56*	0
CCOC(=O)c1c(NC(=O)CSc2ccccc2)sc(CC)c1-c1ccccc1	70*	2	-5	0
O=C(c1ccccc1)N1CC(COc2ccccc2)OC(c2ccc(Cl)cc2Cl)O1 (centres undefined)	-11	0	4	0
Nc1cccc(-c2nc(NCCc3ccc(O)cc3)c3ncn(-c4ccsc4)c3n2)c1	-6	0	56*	0
O=C(Oc1cccc(-c2cnc3ccccc3n2)c1)c1ccco1	2	-1	43*	0
O=C(Nc1ccc(S(=O)(=O)N2CCCCC2c2cccnc2)cc1)c1ccc(S(=O)(=O)N2CCCC2)cc1 (centres undefined)	18	0	26	0
Cc1ccc(C(=O)c2cc([N+](=O)[O-])ccc2N2CCOCC2)c(C)c1	15	-1	62*	0
CCC1C(=O)NCCN1C(=O)CC1(c2cccc(F)c2)CC(=O)N(C)C1=O (centres undefined)	2	1	3	0

Compound activity (PubChem)
